Test results: PubChem BioAssay (EPA / NIEHS)
Active and inactive are the calls of the source. Rule for the calls: active = hit-call score of the fitted dose curve at least 0.9, where 1 is the maximum; inactive = score below 0.9.

experiment: ATG_TA_CIS: Attagene CIS-FACTORIAL HepG2 Assay for human TA Basal Promoter (AID 2282964); details: HepG2 Attagene CIS-factorial TA basal promoter reporter; actives raise or lower the signal
Procedure: ATG_CIS is a cell-based, multiplexed-readout assay that uses HepG2, a human liver cell line, with measurements taken at 24 hours after chemical dosing in a 24-well plate.ATG_TA_CIS is one of 52 assay component(s) measured or calculated from the ATG_CIS assay. It is designed to make measurements of mRNA induction, a form of inducible reporter, as detected with fluorescence intensity signals by Reverse transcription polymerase chain reaction (RT-PCR) and Capillary electrophoresis technology.Data from the assay component ATG_TA_CIS was analyzed into 1 assay endpoint. This assay endpoint, ATG_TA_CIS, was analyzed with bidirectional fitting relative to DMSO as the negative control and baseline of activity. Using a type of inducible reporter, measures of mRNA for gain or loss-of-signal activity can be used to understand the background control at the transcription factor-level as they relate to the gene . Furthermore, this assay endpoint can be referred to as a secondary readout, because this assay has produced multiple assay endpoints where this one serves a background control function. To generalize the intended target to other relatable targets, this assay endpoint is annotated to the background measurement intended target family, where the subfamily is internal marker.
Human liver HepG2 cells are transiently transfected with multiple reporter transcription units (MRTUs) in 6-well plates using FuGene 6 reagent (Roche; 3 ml FuGene/1 mg DNA). The MRTU constructs are regulated by a cis-regulating element (promoter). […] A major difference between the CIS and TRANS system is that in CIS activities of endogenous TFs are measured, whereas the TRANS assay evaluates changes in activities of exogenous, chimeric NR-Gal4 proteins. […] At the end of 24 hour incubation, total RNA was isolated using TriZol reagent (Invitrogen). The isolated RNA is then reverse-transcribed using oligo(dT) primer and Mo-MLV reverse transcriptase (Invitrogen) with DNAse I (Ambion) treatment for 30 min. The one-tenth of the produced cDNA was amplified by PCR using Taq DNA polymerase (Invitrogen) and two reporter sequence-specific primers. The PCR products were fluorescently labeled by primer extension with 6-arboxyfluorescein (6-FAM) 5'-labeled reporter sequence-specific primer (2 min at 95 C, 20 s at 68 C and 10 min at 72 C) and these products were digested with 5U of HpaI (New England Biolabs) for 2h at 37 C. The fragments were purified using Qiaquick PCR columns (Qiagen), analyzed on an ABI 3130xL genetic analyzer (Applied Biosystems) with peak positions identified by using a set of X-rhodamine (ROX)-labeled MapMarker1000 molecular weight standards (BioVentures). The raw capillary electrophoresis data was processed using Attagraph software (Attagene).

outcome, inactive:
CCCCCCCC(=O)OCCCCCC
CC[N+](C)(CC)CC
Cc1cccc(Nc2ccccc2)c1
OC[C@H]1O[C@@H](Oc2ccc(O)cc2)[C@H](O)[C@@H](O)[C@@H]1O
Clc1ccc(C(c2ccccc2Cl)C(Cl)Cl)cc1 (stereo not given)
CCC(=O)O[C@@H]1C[C@H]2CC[C@]1(C)C2(C)C
CCCCC1CCC(O)CC1 (stereo not given)
C=C(C)CNCC
C=C(C)C1CC=C(C)C(=O)C1 (stereo not given)
CN(C)CCOC(C)(c1ccccc1)c1ccccn1 (stereo not given)
C=CCCCCCCCCCC
CC(=O)OCCCc1ccccc1
CC(=O)O[C@H]1C[C@@H]2CC[C@@]1(C)C2(C)C
CC1CC(O)CC(C)(C)C1 (stereo not given)
CCN(CC)C(=O)N(CC)CC
Cc1cc(=O)oc2cc(N(C)C)ccc12
CC(C)Nc1nc(N)nc(Cl)n1
C=CCN(CC=C)CC=C
Cc1ccc(S(N)(=O)=O)cc1
c1ccc2cc(Nc3ccc(Nc4ccc5ccccc5c4)cc3)ccc2c1
[Cl][Au]([Cl])[Cl]
O=c1[nH]c(=O)c2cn[nH]c2[nH]1
O=C(CS)OCCOC(=O)CS
CC(=O)c1c(C)c([N+](=O)[O-])c(C(C)(C)C)c([N+](=O)[O-])c1C
COc1cccc(OC)c1O
CCCOCCO
O=C(O)CCCCCCCCC(=O)O
CCCCCCCCC=CCCCCCCCC1=NCCN1CCO
OCCOCCN1CCN(C2=Nc3ccccc3Sc3ccccc32)CC1
CCCCCCCCc1ccc(S(=O)(=O)O)cc1
Nc1ccc2c(O)cc(S(=O)(=O)O)cc2c1
Clc1cc(Cl)c(-c2c(Cl)c(Cl)cc(Cl)c2Cl)cc1Cl
NCc1ccco1
O=P(O)(O)O
O=[N+]([O-])c1cccc(Cl)c1
CCCCCCCCCC(=O)OC
CCCC[P+](CCCC)(CCCC)CCCC
CCCCCCOCCOCCO
C[N+](C)(C)CCCCCC[N+](C)(C)C
CCCCCC(C)=O
